Where “and” joins values, the source holds several entries; their conditions need not be identical. Equal values may be shown once. Where a name gives a salt, the structure may show the parent alone.
Assays:
Experiment in all cases: cell viability relative to vehicle control; higher = less cytotoxic
Conditions in all cases: 10 µM
[1] = system: K562
How it was run: (§1)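 Mutant clones made by CRISPR editing and their isogenic wild-type counterparts, from four leukaemia lines, were exposed to a single 10 µM dose of each library compound for 48 h. The supernatant was then removed and CellTiter-Glo luminescence was read. Viability was reported as percent of the on-plate vehicle control.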

[2] = system: MARIMO
How it was run: as §1

[3] = system: MOLM14
How it was run: as §1

[4] = system: OCI-AML2
How it was run: as §1

SMILES | cell viability ([1]; SRSF2 genotype: SRSF2 P95H/wt) | cell viability ([1]; SRSF2 genotype: SRSF2 wt/wt) | cell viability ([2]; SRSF2 genotype: SRSF2 P95H/wt) | cell viability ([2]; SRSF2 genotype: SRSF2 wt/wt) | cell viability ([3]; SRSF2 genotype: SRSF2 P95H/wt) | cell viability ([3]; SRSF2 genotype: SRSF2 wt/wt) | cell viability ([4]; SRSF2 genotype: P95H/wt) | cell viability ([4]; SRSF2 genotype: wt/wt)
O=c1[nH]c2ccccc2o1 [2-Benzoxazolinone] | 100% and 89.3% | 96.7% | 97.2% | 102% | 98.4% | 104% | 91.5% | 94.2%
CN1C(=O)CCS(=O)(=O)C1c1ccc(Cl)cc1 (configuration not stated) [Chlormezanone (Trancopal)] | 102% and 101% | 93.5% | 97% | 96.7% | 93.1% | 97.2% | 94.1% | 95.6%
C/C(=C\c1csc(C)n1)[C@@H]1C[C@@H]2O[C@@H]2CCC[C@H](C)[C@H](O)[C@@H](C)C(=O)C(C)(C)[C@@H](O)CC(=O)O1 [Epothilone A] | 22.5% and 33% | 32.5% | 7.48% | 5.2% | 6.35% | 2.31% | 7.11% | 8.21%
CN1[C@@H]2CC[C@H]1C[C@@H](OC(=O)[C@H](CO)c1ccccc1)C2 [Hyoscyamine (Daturine)] | 104% and 93.5% | 91.9% | 104% | 107% | 99.2% | 102% | 95.4% | 113%
Cc1sc2c(c1C)C(c1ccc(Cl)cc1)=N[C@@H](CC(=O)Nc1ccc(O)cc1)c1nnc(C)n1-2 | 60.9% and 68.8% | 71.9% | 27.3% | 35.8% | 18% | 14.1% | 17.7% | 32.3%
CC(C)=CCCC(C(=O)O)C1CCC2(C)C3=C(CCC12C)C1(C)CCC(=O)C(C)(C)C1CC3 (stereo not drawn) [Beta-Elemonic] | 96% and 89.7% | 87.7% | 92.7% | 99% | 88.8% | 93.1% | 100% | 101%
c1ccc2c(c1)[I+]c1ccccc1-2 [Diphenyleneiodonium chloride (DPI)] | 25.4% and 25.3% | 25% | 19.6% | 25.4% | 3.2% | 2.99% | 11.4% | 16.4%
CCc1c2c(nc3ccccc13)-c1cc3c(c(=O)n1C2)COC(=O)[C@]3(O)CC [7-Ethylcamptothecin] | 7.64% and 19.6% | 10.4% | 5.75% | 3.52% | 0.48% | 0.48% | 0.36% | 0.82%
Cc1cccc([C@H](C)c2c[nH]cn2)c1C [Dexmedetomidine HCl (Precedex)] | 99.1% and 101% | 91% | 102% | 100% | 102% | 104% | 107% | 110%
COC1CC(OC2CCC3(C)C(CCC45OC46CCC(C(C)=O)C6(C)C(OC(C)=O)C(OC(=O)c4ccccc4)C35)C2)OC(C)C1OC1OC(C)C(O)C(OC)C1O (configuration not stated) [Tenacissoside I] | 92.5% and 93.1% | 93.8% | 88.2% | 100% | 91.9% | 92.5% | 95% | 106%
CC12NC(Cc3ccccc31)c1ccccc12 (single isomer, unassigned; (+)) [(+)-MK 801 maleate] | 92.8% and 93.5% | 93.2% | 85.7% | 91.7% | 91% | 91.5% | 86.7% | 99.1%
COc1cc2c(cc1OC)C(Cc1ccc(O)c(Oc3cc4c(cc3OC)CCN(C)C4Cc3ccc(O)cc3)c1)N(C)CC2.[O-][Cl+3]([O-])([O-])O (configuration not stated) [Liensinine diperchlorate] | 87% and 79.8% | 77.4% | 64.6% | 76.3% | 61.7% | 77.2% | 63.7% | 63.7%
COc1ccc(N(C(=O)Oc2c(C)cccc2C)c2ccnc(Nc3ccc(N4CCN(C)CC4)cc3)n2)c(OC)c1 | 7.22% and 20.7% | 6.62% | 72.3% | 58.7% | 38.8% | 35.4% | 23.5% | 28.6%
C[C@H]1CC(=O)C[C@@H]2CC[C@H]3[C@@H]4CC[C@H](O)[C@@]4(C)CC[C@@H]3[C@]21C [Mesterolone] | 84.1% and 79.7% | 83% | 71.6% | 82.2% | 79.9% | 84.7% | 75.6% | 80.7%
CC[N+](C)(CC)CCOC(=O)C(O)(c1ccccc1)c1ccccc1 [Methylbenactyzine Bromide] | 95.9% and 96.8% | 100% | 97.7% | 104% | 96.1% | 102% | 97.7% | 91%
CN1CC=C(c2ccccc2)CC1 [MPTP hydrochloride] | 100% and 99.7% | 102% | 107% | 111% | 103% | 105% | 92.5% | 108%
C[C@]12CC[C@H](O)CC1=CC[C@@H]1[C@@H]2CC[C@]2(C)C(=O)CC[C@@H]12 [Dehydroepiandrosterone (DHEA)] | 89.1% and 108% | 102% | 98.1% | 101% | 108% | 103% | 110% | 93.2%
NCCc1ccccc1 [2-Phenylethylamine hydrochloride] | 105% and 104% | 104% | 103% | 105% | 104% | 106% | 112% | 117%
C=C[C@H]1CN2CC[C@]3(C(=O)Nc4ccccc43)[C@@H]2C[C@@H]1/C(=C\OC)C(=O)OC [Corynoxeine] | 92.3% and 98.1% | 97.7% | 84.5% | 81.1% | 93.8% | 93.1% | 96% | 95.4%
COC(=O)Nc1nc2ccccc2[nH]1 [Carbendazim] | 35% and 44.4% | 51.9% | 36.2% | 31.8% | 58.5% | 49% | 60.5% | 52.2%

SMILES | cell viability ([1]; SRSF2 genotype: SRSF2 P95H/wt) | cell viability ([1]; SRSF2 genotype: SRSF2 wt/wt) | cell viability ([2]; SRSF2 genotype: SRSF2 P95H/wt) | cell viability ([2]; SRSF2 genotype: SRSF2 wt/wt) | cell viability ([3]; SRSF2 genotype: SRSF2 P95H/wt) | cell viability ([3]; SRSF2 genotype: SRSF2 wt/wt) | cell viability ([4]; SRSF2 genotype: P95H/wt) | cell viability ([4]; SRSF2 genotype: wt/wt)
O=C([O-])C(Cl)Cl.[Na+] [Sodium dichloroacetate (DCA)] | 96.5% and 94.6% | 97.6% | 96.1% | 104% | 95.3% | 99% | 96.7% | 101%
O=C(/C=C/c1ccccc1)OC[C@H]1O[C@@H](O[C@@H]2OC=C[C@H]3[C@H](O)[C@@H]4O[C@]4(CO)[C@@H]23)[C@H](O)[C@@H](O)[C@@H]1O [Picroside I] | 99.3% and 101% | 105% | 98.8% | 98.7% | 101% | 103% | 104% | 100%
CN(C)[C@@H]1C(=O)C(C(N)=O)=C(O)[C@@]2(O)C(=O)C3=C(O)c4c(O)cccc4[C@@](C)(O)[C@H]3[C@H](O)[C@@H]12 [Oxytetracycline (Terramycin)] | 86.7% and 82.8% | 85.9% | 90.8% | 87.4% | 87.5% | 88.3% | 84.5% | 90%
COc1cc2c(cc1O)C[C@H]1c3c(cc(O)c(OC)c3-2)CCN1C [Boldine] | 99.6% and 100% | 99% | 94.1% | 88.6% | 96.5% | 101% | 95.3% | 91%
CC(C)OC(=O)[C@H](C)N[P@](=O)(CO[C@H](C)Cn1cnc2c(N)ncnc21)Oc1ccccc1 [Tenofovir Alafenamide (GS-7340)] | 100% and 106% | 97.3% | 93.8% | 91.2% | 87% | 90.6% | 31.5% | 53.6%
CCNc1nc(Cl)nc(NC(C)C)n1 [Atrazine] | 97.5% and 94.1% | 98.2% | 90.6% | 102% | 93.9% | 97% | 99.1% | 104%
Nc1nc(N)nc(N)n1 [Melamine] | 93% and 95.7% | 90% | 94.3% | 99% | 90.1% | 94.4% | 95.2% | 97.8%
O=C(O)CNC(=O)c1c(O)c2ccccc2n(Cc2ccccc2)c1=O | 95.1% and 95.2% | 101% | 94.3% | 100% | 99.8% | 101% | 103% | 96.5%
O=C1CCC[C@@H]2[C@H]3CCCN4CCC[C@H](CN12)[C@@H]34 [Sophoridine] | 104% and 100% | 105% | 108% | 113% | 103% | 108% | 100% | 101%
C[C@H]1CC[C@@H]2N(C1)C[C@H]1[C@@H]3C[C@H]4[C@@H](CC(=O)[C@H]5C[C@@H](O)CC[C@@]54C)[C@@H]3CC[C@H]1[C@]2(C)O [Imperialine] | 112% and 97.8% | 109% | 103% | 101% | 105% | 106% | 101% | 107%
O=C(NCC1CCOCC1)c1cnc(Nc2ccc(Cl)cc2Cl)nc1C(F)(F)F | 95% and 97.7% | 98% | 93.5% | 104% | 103% | 104% | 98.5% | 102%
Cc1c(N[C@@H](c2nnc(-c3ccc(C#N)cc3)o2)[C@H](C)O)ccc(C#N)c1Cl | 87.6% and 86.2% | 100% | 88.4% | 96.5% | 88.9% | 100% | 100% | 102%
CC(C)=CCCC(C)(O)C1CCC2(C)C1C(O)CC1C3(C)CCC(O)C(C)(C)C3C(OC3OC(CO)C(O)C(O)C3O)CC12C [(20R)-Ginsenoside Rh1] | 101% and 98.6% | 103% | 111% | 98.8% | 115% | 107% | 107% | 108%
CN1CCc2cc3c(cc2C1C1OC(=O)c2c1ccc1c2OCO1)OCO3 (single isomer, unassigned; (+)) [(+)-Bicuculline] | 102% and 97.1% | 96.5% | 97.6% | 106% | 99.2% | 99.5% | 93.9% | 96.7%
CCCCCCC[n+]1ccc(-c2cc[n+](CCCCCCC)cc2)cc1 [DHBP dibromide] | 51.7% and 49.9% | 56.3% | 71% | 76.1% | 53.9% | 76.4% | 51.8% | 52.4%
CC(C)=CCCC(C)(O)C1CCC2(C)C1C(O)CC1C3(C)CCC(O)C(C)(C)C3C(OC3OC(CO)C(O)C(O)C3O)CC12C [20(S)-Ginsenoside Rh1] | 103% and 105% | 101% | 106% | 110% | 102% | 106% | 107% | 115%
CC1C(=O)OC2C(O)C34C5OC(=O)C3(OC3OC(=O)C(O)C34C(C(C)(C)C)C5O)C12O (configuration not stated) [Ginkgolide C] | 98.9% and 97.9% | 94.4% | 93.5% | 97.6% | 103% | 103% | 102% | 105%
O=C(NC(=O)c1c(F)cccc1F)Nc1ccc(OC(F)(F)C(F)OC(F)(F)F)c(Cl)c1 (configuration not stated) [Novaluron] | 110% and 101% | 113% | 94.2% | 98.4% | 106% | 106% | 98.1% | 109%
C[C@@H]1CCC=C2C(=O)C[C@H]3OOC(C)(C)[C@H]3[C@]21C [Nardosinone] | 85.3% and 82.5% | 83.5% | 84.7% | 92.8% | 89.8% | 91.4% | 92.9% | 102%

— the supplement of paper PMC10981050
